Screens (PubChem BioAssay)
The list is not random: actives were taken first. Their share in the collection is about 1.6%.
CCHF vOTU inh – blocks the CCHF virus ovarian tumor domain protease; CCHFV vOTU protease, Pep-AMC fluorescence; inhibition, % at 11.5 µM; 370,000 compounds, 0.55% hits; AID 651958; in the data active = inhibition above about 30%
BJeLR viability – BJeLR cell viability loss; BJeLR (HRASV12) viability, CellTiter-Glo ATP luminescence, 48 h; inhibition, % (no concentration beside the values); 300,000 compounds, 0.17% hits; AID 1554; in the data active = inhibition above about 50%
PfHsp40 yeast – restores yeast growth despite PfHsp40 toxicity; S. cerevisiae expressing PfHsp40, growth rescue, ATP luminescence; growth rescue, % at 12.5 µM; 340,000 compounds, 0.68% hits; in the data active = growth rescue above about 28%, passing the limit was not always enough;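 note: yeast W303a lacking pdr1 and pdr3 grown in galactose medium; growth measured after three days at 30 °C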
ugtP null kill – growth inhibition of S. aureus ugtP deletion strain; growth inhibition, % (no concentration beside the values); S. aureus RN4220 ugtP deletion, OD600 growth, 16 h; 330,000 compounds, 0.54% hits; AID 1259309; in the data active = growth inhibition above about 68%
Sa RN4220 lethal – kills Staphylococcus aureus RN4220; 330,000 compounds, 0.33% hits; inhibition, % (no concentration beside the values); S. aureus RN4220 growth, OD600, 16 h; in the data active = inhibition above about 85%
Numbers stand for hits; 0 = inactive; - = no result shown.

SMILES | CCHF vOTU inh | BJeLR viability | PfHsp40 yeast | ugtP null kill | Sa RN4220 lethal
CC(=NN=C1SCC(=O)N1c1ccccc1)c1ccc(C)cc1 | - | - | - | 0 | 0
Cc1ccccc1CN1C(=O)CSC1=NN=Cc1ccco1 | - | - | - | 0 | 0
COc1cc2cc(C(=O)N3CC(COS(C)(=O)=O)c4ccc(O)cc43)[nH]c2c(OC)c1OC (stereo not drawn) | - | - | 63.4 | - | -
S=C(NCc1ccco1)Nc1ccc(Cl)cc1 | 0 | 0 | 0 | 0 | 0
O=C(O)c1ccc(NN=C2CCCc3ccccc32)cc1 | - | - | - | 0 | 0
Cc1cccc(C)c1NC(=O)c1nc(S(=O)(=O)Cc2ccccc2)ncc1Cl | 0 | 0 | 98.0 | - | -
O=C1C2C3C=CC(C3)C2C(=O)N1CCCCN1C(=O)C2C3C=CC(C3)C2C1=O (stereo not drawn) | 0 | 0 | 0 | 0 | 0
Cc1cc(C(=O)CN2C(=O)NC3(CCCCC3)C2=O)c(C)n1C | 0 | 0 | 0 | 0 | 0
CC(CN1C(=O)C(=O)NCC1Cc1ccc(O)cc1)NC(=O)Cc1ccccc1 (stereo not drawn) | - | - | - | 0 | 0
CCn1c(-c2ccccc2)c(C(=O)CCl)c2ccccc21 | 0 | 0 | 0 | 99 | 97
O=C(c1cccc(S(=O)(=O)N2CCOCC2)c1)N(Cc1nnc(-c2ccccc2Cl)o1)C1CC1 | 0 | 0 | 0 | 0 | 0
CC(C)=CCc1c(O)cc(O)c2c1OC(c1ccc(O)cc1)CC2=O (stereo not drawn) | 0 | 0 | 262.4 | 0 | 0
CC=C1COC(C(=O)NCCN2CCCC2)(C(F)(F)F)C=C1C=C1CCCCC1 (stereo not drawn) | - | - | - | 0 | 0
CCOc1ccc(/C=C/C(=O)c2cc(Br)ccc(=O)c2O)cc1 | 0 | - | 0 | 89.6 | 0
COC(=O)C(CC(C)C)NS(=O)(=O)N(Cc1ccccc1)C(CC(C)C)C(=O)OC (stereo not drawn) | - | - | - | 0 | 0
CCOC(=O)C1=C(C)n2c(sc(=C3C(=O)Nc4ccccc43)c2=O)=NC1c1ccc(OC)cc1 (stereo not drawn) | - | - | - | 0 | 0
COc1ccc(Oc2cn[nH]c2-c2ccc(O)cc2O)cc1 | 0 | 0 | 0 | 0 | 0
Cc1ccc(NCC(=O)NN=C/C(Br)=C/c2ccccc2)cc1 | - | - | - | 0 | 0
COc1ccc(-c2[nH][nH]c(=O)c2NC(=O)c2ccccn2)cc1 | 0 | - | - | - | -
CCC(=O)Nc1cccc(C2=NOC3(C2)CC(C(N)=O)N(C(=O)c2cc([N+](=O)[O-])cc([N+](=O)[O-])c2)C3)c1 (stereo not drawn) | - | - | - | 0 | 0
O=C(CC1CC=CCC(Cc2ccc(F)cc2)C(=O)OC(c2ccccc2)CNC1=O)NC(CO)Cc1ccccc1 (stereo not drawn) | - | - | - | 0 | 0
Cc1ccc(CNC(=O)CCn2cc(-c3ccc(C)cc3)nc2CCN)cc1 | 0 | - | 40 | - | -
CCOc1ccc2nc(NC(=O)c3ccoc3C)sc2c1 | 0 | 81.5 | 0 | 0 | 0
CCC(C)C(C(=O)N1CCN(C(=O)OC(C)(C)C)CC1)n1cc(C(CO)NC(=O)OC(C)(C)C)nn1 (stereo not drawn) | - | - | - | 0 | 0
O=C(Nc1ccc2nc3n(c(=O)c2c1)CCCCC3)c1c(F)ccc([N+](=O)[O-])c1F | 0 | 75.4 | 0 | - | -
SMILES | CCHF vOTU inh | BJeLR viability | PfHsp40 yeast | ugtP null kill | Sa RN4220 lethal
CC1CN(C(C)CO)C(=O)Cc2cc(NC(=O)Nc3ccc(C(F)(F)F)cc3)ccc2OC1CN(C)S(=O)(=O)c1cn(C)cn1 (stereo not drawn) | - | - | - | 0 | 0
CCOC(=O)C1=C(Cc2ccc(F)cc2)C(=O)c2ccccc2C1=O | 71 | 0 | 0 | 0 | 0
O=C(N/N=C1\C(=O)c2cccc3cccc1c23)c1ccc(O)cc1 | 0 | 0 | 0 | 0 | 0
O=C(Nc1cccc(NC(=O)c2c(F)cccc2F)n1)c1c(F)cccc1F | 0 | 0 | 0 | 0 | 0
COc1ccc2c(c1)OC[C@H]1[C@H]2N2C(=O)c3cc(C)ccc3NC(=O)[C@@]2(C)[C@H]1c1ccccc1 | - | - | 297.4 | - | -
O=C(N/N=C/c1sc(N2CCOCC2)nc1-c1ccccc1)c1ccccc1O | 0 | 0 | 238.4 | - | -
COc1ccc(OC)c2[nH]c(C(=O)N3CCC(C(=O)O)CC3)cc12 | 0 | 0 | 0 | 0 | 0
CCCCOc1ccc2c(c1)C(=O)c1cc(O)ccc1-2 | 0 | 0 | 284 | 92 | 0
CCC1Sc2ccc(S(=O)(=O)Nc3ccc(OC)cc3)cc2NC1=O (stereo not drawn) | 0 | 0 | 0 | 93 | 96
C=C1c2cccc(O)c2C(=O)C2C(=O)[C@]3(O)C(=O)C(C(N)=O)C(=O)[C@@H](N(C)C)[C@@H]3[C@@H](O)[C@H]12 (stereo partly drawn) | 0 | - | 60 | - | -
O=C(NCCc1ccccc1)C1CC=CC2CCN(C3CCCCC3)C(=O)C21 (stereo not drawn) | - | - | - | 0 | 0
O=C(Nc1ccc2c(c1)CCC2)c1cc2ccccc2o1 | 0 | 0 | 132 | 0 | 0
O=C(CCCN1C(=O)/C(=C\c2ccccc2)SC1=S)Nc1cccc(C(=O)O)c1 | 0 | 0 | 0 | - | -
CC(C)c1ccc(C(C)NCCS(=O)(=O)c2ccc(Br)cc2)cc1 (stereo not drawn) | 34.9 | 0 | 0 | 0 | 0
CCCCCN=C(N)NN=Cc1c[nH]c2ccc(OC)cc12 | - | - | - | 0 | 0
COC(=O)NCC(C)OC(=O)Nc1cccc(Cl)c1 (stereo not drawn) | 0 | 0 | 0 | 0 | 0
O=C(CNC(=O)c1cccs1)NN=Cc1ccccc1[N+](=O)[O-] | - | - | - | 0 | 0
C[C@@H]1COC(=O)[C@@H](Cc2ccc(F)cc2)C/C=C\C[C@@H](CC(=O)N(CCO)Cc2ccccc2)C(=O)N1 | 0 | - | 0 | - | -
O=c1c2ccccc2nc(-c2ccc([N+](=O)[O-])cc2)n1O | 0 | 0 | 30 | 0 | 0
CC(C)NC(=O)N(C)CC1Oc2ccc(NS(=O)(=O)c3cn(C)cn3)cc2C(=O)N(C(C)CO)CC1C (stereo not drawn) | - | - | - | 0 | 0
O=C(/C=C/c1cccs1)Nc1ccc(Br)cn1 | 0 | 53.3 | 0 | 0 | 0
C#CCNC(=O)C1=CC(c2ccc(Br)cc2)CC(OCCCCO)O1 (stereo not drawn) | - | - | - | 0 | 0
Cc1ccc(S(=O)(=O)N2CCN(CC(=O)NN=C/C=C/c3ccccc3)CC2)cc1 | - | - | - | 0 | 0
CCc1ccc(C=NNC(=O)C(=O)NCCCN2CCOCC2)cc1 | - | - | - | 0 | 0
COc1ccc(C(=O)C=CN2CCOCC2)cc1 | - | - | - | 0 | 0
SMILES | CCHF vOTU inh | BJeLR viability | PfHsp40 yeast | ugtP null kill | Sa RN4220 lethal
CCOc1cc(N2CCOCC2)c(OCC)cc1NC(=O)COC(=O)c1ccc([N+](=O)[O-])o1 | 0 | - | 81.7 | 0 | 0
CC(=O)Nc1nc(-c2ccc([N+](=O)[O-])cc2)cs1 | 0 | 0 | 0 | 0 | 0
c1cc2c(cc1C1CCCCC1)c1c3n2CCCNC3CCC1 (stereo not drawn) | 0 | 0 | 0 | 87.1 | 88.6
COc1cc2cccc(OC)c(=O)c2c(OC)c1OC | 0 | 0 | 0 | 0 | 0
Cc1ccccc1/C=C1\SC(=S)N(/N=C/c2cc([N+](=O)[O-])ccc2O)C1=O | 0 | 0 | 229 | - | -
S=C(NCc1ccco1)Nc1ccc(Oc2ccc(Cl)cc2)cc1 | 0 | 0 | 194.3 | 0 | 0
COc1ccc(NC(=O)N(C)C[C@H]2Oc3ccc(NC(=O)Nc4ccc5c(c4)OCO5)cc3C(=O)N([C@H](C)CO)C[C@@H]2C)cc1 | 0 | - | 54.3 | - | -
N#CC(=NNc1ccc(Cl)cc1)C(N)=S | - | - | - | 88.1 | 0
